Experimental data reported in PubChem BioAssay (NCI).
“And” between values parts separate entries of the source, which are not always exact repeats. Identical values can stand only once. The panel holds about 83,000 compounds, 20% with a hit somewhere; the sample as a whole holds those more often.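 Step 1: grow cells in 96-well plates. Step 2: add test compound at a single concentration. Step 3: incubate 48 h. Step 4: record percent growth.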 Values without a mark were called inactive. The source made the active and inactive calls. The calls were made as follows: active = growth percent below 10; inactive = the rest.

Each molecule was assayed on MDA-MB-468 breast (assay: NCI-60 one-dose screen, 48 h (100 = growth as untreated, 0 = no growth, -100 = all killed)). Conditions: 10 µM unless noted.

With S=C(c1cccs1)N1CCN(c2cccc(Cl)c2)CC1 as the molecule, how does the growth read?
Its growth is 85.8%.

Which growth does the source give for CCc1ccc(CCC(=O)Nc2ncc(Cc3ccc(Cl)cc3)s2)o1 here?
The growth was 0.812% (active).

For N#Cc1c(N)nc(NCCO)nc1-c1ccc(F)cc1, which growth is on record?
Its growth is 102%.

O=c1cc(-c2ccc(OCc3ccccc3)cc2)oc2c(I)c(OCc3ccccc3)cc(OCc3ccccc3)c12 was tested. Which growth did it give?
Its growth is 102%.

For Nc1cc(-c2cccc(OC(F)(F)F)c2)nc2ccc(N3CCCC3)cc12, which growth is on record?
Its growth is -10.7% (active) and -15.9% (active) and -23.5% (active).

How did the growth turn out when NC1=C(/C(N)=N/O)C(c2ccccc2)c2ccc3ccccc3c2O1 (stereo not given) was run?
Its growth is -1.49% (active).

With COc1cc2oc(-c3cccc(C(=O)Nc4ccc(Br)cc4)c3)cc(=O)c2c(OC)c1OC as the molecule, how does the growth read?
The growth was 64.3%.

For Brc1ccc(-c2nc3ccccc3s2)cc1, which growth is on record?
Its growth is 93%.

How did the growth turn out when Clc1ccc(-c2nnc(Cn3ccnc3)o2)cc1 was run?
The growth was 104%.

Which growth does the source give for COc1cc2cc(Oc3ccc(NC(=O)c4cc(C(F)(F)F)cc(C(F)(F)F)c4)cc3)c(C)nc2cc1OC here?
Its growth is 22.8%.

Which growth does the source give for COc1ccc(-c2cc(-c3ccc(N(C)C)cc3)nc(NC(=O)c3ccncc3)n2)cc1 here?
The growth was 75.5%.

Which growth does the source give for Clc1cc2c(c(CSc3nc4ccccc4n4cccc34)c1)OCOC2 here?
The growth was -1.64% (active).

With Oc1ccc(CNNc2ccnc3c(O)cccc23)c2cccnc12 as the molecule, how does the growth read?
The growth was 64.3%.

With CC(C)(C)CC(C)(C)c1ccc(OCCSC(=N)N)cc1 as the molecule, how does the growth read?
The growth was -23.9% (active).

How did the growth turn out when COC(=O)c1ccc2[nH]c(O)c(C(=Nc3ccc(N(C)C(=O)CN4CCN(C)CC4)cc3)c3ccc([N+](=O)[O-])cc3)c2c1 was run?
The growth was 85.9%.

COc1cc(C=Nc2oc(-c3ccccc3)c(-c3ccccc3)c2C#N)cc(CN2CCCCC2)c1O was tested. Which growth did it give?
Its growth is 95.6%.

Which growth does the source give for CC(=O)Nc1cc(S(=O)(=O)O)cc2cc(S(=O)(=O)O)c(N=Nc3ccccc3)c(O)c12 here?
The growth was 93.5% and 101%.

Which growth does the source give for COC(=O)c1cc(-c2cccs2)c(C#N)c(N)c1C#N here?
The growth was 80.8%.

With COc1ccc(CCNC=O)cc1OC as the molecule, how does the growth read?
Its growth is 77.7%.

Which growth does the source give for Cn1cc(-c2nc(-c3c[nH]c4ncccc34)cs2)c2cc(F)ccc21 here?
The growth was -22.6% (active).

With CCCCCCc1nc2nc(Cl)c(Cl)nc2[nH]1 as the molecule, how does the growth read?
The growth was 31.1%.

Which growth does the source give for O=C1[C@H]2Cc3c([nH]c4ccccc34)[C@@H](c3c(Cl)cccc3Cl)N2C(=O)CN1C1CCN(CC2CCCCC2)CC1 here?
The growth was 80.5%.

How did the growth turn out when COc1ccc(-c2cc(-c3cc(OC)c(OC)c(OC)c3)c(C#N)c(=O)n2CCCCCC(=O)NO)cc1 was run?
The growth was 97.4%.

Which growth does the source give for COC(=O)C(Cc1ccccc1)NC(=O)c1ccc(NC(=O)c2[nH]c(C)c(Cl)c2Cl)c(OC(C)C)c1 (stereo not given) here?
The growth was 96.8%.

How did the growth turn out when N#C/C(=C\c1ccc([N+](=O)[O-])s1)c1nc2cc(Br)ccc2s1 was run?
The growth was 32.4%.

CCOC(=O)CSSCC(=O)OCC was tested. Which growth did it give?
The growth was 117%.

Which growth does the source give for NC1=C(Br)C(=O)c2ncccc2C1=O here?
Its growth is -14.8% (active).

How did the growth turn out when Nc1cc(C(=O)O)cc(C(=O)O)c1 was run?
The growth was 112%.

With C=C1C(=O)O[C@H]2[C@H]1CC/C(COC(=O)NCc1ccc(Cn3c(=O)sn(-c4ccc(C#N)cc4)c3=O)cc1)=C\CC[C@@]1(C)O[C@@H]21 as the molecule, how does the growth read?
The growth was 7.72% (active).

For c1nc2ccc(-c3cc4ccc5[nH]ncc5c4c4c3CCCC4)cc2[nH]1, which growth is on record?
The growth was 17.1%.

CCOC(=O)N1C/C(=C/c2ccc(F)cc2)C(=O)/C(=C/c2ccc(F)cc2)C1 was tested. Which growth did it give?
Its growth is -55.6% (active).

For N#Cc1c(NC(=O)c2cccc(C(F)(F)F)c2)sc2c1CCC(=O)C2, which growth is on record?
The growth was -8.78% (active).

How did the growth turn out when O=C1Nc2ccccc2/C1=N/N=C/c1ccsc1 was run?
Its growth is 78.3%.

For COCC(=O)NC/C=C/c1ccc2ncnc(Nc3ccc(Oc4ccc(C)nc4)c(C)c3)c2c1, which growth is on record?
Its growth is 28.4%.

How did the growth turn out when CCN(CC)c1ccc2nc3ccc(=[N+](CC)CC)cc-3oc2c1 was run?
The growth was -46.6% (active).

Cc1ccccc1/C=C/C(=O)c1cccc(OCCCCOc2cccc(C(=O)/C=C/c3ccccc3C)c2)c1 was tested. Which growth did it give?
The growth was 86.1%.

Which growth does the source give for CCN1C(=O)N(CC)C2SC(N/N=C/C=C/c3ccccc3OC)=NC21 (stereo not given) here?
Its growth is 36.8%.

For Cc1c(O)c(=O)ccn1-c1nc2ccccc2s1, which growth is on record?
Its growth is 103%.

With COc1cccc(N=CNc2cccc(OC)c2)c1 as the molecule, how does the growth read?
The growth was 107%.

CCOCCNC1=C(Cl)C(=O)c2ccccc2C1=O was tested. Which growth did it give?
Its growth is 94.7%.
